Results published in article doi:10.1101/2024.03.05.583629.

Target: pT7_6His-AlfaTag-HOXD13 (human, UniProt P35453 263-343)
Experiment: PADIT-seq
Conditions: dsDNA, one strand shown

Sequence of pT7_6His-AlfaTag-HOXD13 (P35453 263-343): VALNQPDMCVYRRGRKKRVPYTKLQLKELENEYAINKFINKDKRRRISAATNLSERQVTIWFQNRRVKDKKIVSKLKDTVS

**Q.** With “CTCGAGGATATCAAGATCTGGCCTCGGCTCATGGGCGGGAACCTCTAGCTAGCCGACTCACTATAGGGATAATCGCCCTGAGCAAAGACC” as the sequence, how does the binding signal read?
**A.** -1.04 ± 0.124 log2FC

**Q.** Which binding signal does the source give for “CTCGAGGATATCAAGATCTGGCCTCGGCACACCACGCGGAACCTCTAGCTAGCCGACTCACTATAGGGATAATCGCCCTGAGCAAAGACC” here?
**A.** -0.837 ± 0.131 log2FC

**Q.** For “CTCGAGGATATCAAGATCTGGCCTCGGCCGCTTGCGCGGAACCTCTAGCTAGCCGACTCACTATAGGGATAATCGCCCTGAGCAAAGACC”, which binding signal is on record?
**A.** -0.985 ± 0.131 log2FC

**Q.** With “CTCGAGGATATCAAGATCTGGCCTCGGCCGATGGGCGGGAACCTCTAGCTAGCCGACTCACTATAGGGATAATCGCCCTGAGCAAAGACC” as the sequence, how does the binding signal read?
**A.** -1.02 ± 0.115 log2FC

**Q.** “CTCGAGGATATCAAGATCTGGCCTCGGCCGCCCAGGAGGAACCTCTAGCTAGCCGACTCACTATAGGGATAATCGCCCTGAGCAAAGACC” was tested. Which binding signal did it give?
**A.** -1.1 ± 0.149 log2FC

**Q.** With “CTCGAGGATATCAAGATCTGGCCTCGGCGCGTGGGTTGGAACCTCTAGCTAGCCGACTCACTATAGGGATAATCGCCCTGAGCAAAGACC” as the sequence, how does the binding signal read?
**A.** -1.06 ± 0.134 log2FC

**Q.** Which binding signal does the source give for “CTCGAGGATATCAAGATCTGGCCTCGGCATCCCACGCGGAACCTCTAGCTAGCCGACTCACTATAGGGATAATCGCCCTGAGCAAAGACC” here?
**A.** -0.991 ± 0.113 log2FC

**Q.** How did the binding signal turn out when “CTCGAGGATATCAAGATCTGGCCTCGGCGCGTGGTTAGGAACCTCTAGCTAGCCGACTCACTATAGGGATAATCGCCCTGAGCAAAGACC” was run?
**A.** -0.958 ± 0.117 log2FC

**Q.** How did the binding signal turn out when “CTCGAGGATATCAAGATCTGGCCTCGGCCTTTTACGAGGAACCTCTAGCTAGCCGACTCACTATAGGGATAATCGCCCTGAGCAAAGACC” was run?
**A.** 3.52 ± 0.0778 log2FC

**Q.** How did the binding signal turn out when “CTCGAGGATATCAAGATCTGGCCTCGGCGACATAAAAGGAACCTCTAGCTAGCCGACTCACTATAGGGATAATCGCCCTGAGCAAAGACC” was run?
**A.** 1.3 ± 0.0763 log2FC

**Q.** With “CTCGAGGATATCAAGATCTGGCCTCGGCGCGTTGGCGGGAACCTCTAGCTAGCCGACTCACTATAGGGATAATCGCCCTGAGCAAAGACC” as the sequence, how does the binding signal read?
**A.** -1.07 ± 0.16 log2FC

**Q.** “CTCGAGGATATCAAGATCTGGCCTCGGCTTTTTATCGGGAACCTCTAGCTAGCCGACTCACTATAGGGATAATCGCCCTGAGCAAAGACC” was tested. Which binding signal did it give?
**A.** 1.91 ± 0.0856 log2FC

**Q.** How did the binding signal turn out when “CTCGAGGATATCAAGATCTGGCCTCGGCACGTGGGCGGGAACCTCTAGCTAGCCGACTCACTATAGGGATAATCGCCCTGAGCAAAGACC” was run?
**A.** -0.888 ± 0.116 log2FC

**Q.** With “CTCGAGGATATCAAGATCTGGCCTCGGCCTTTTAGTGGGAACCTCTAGCTAGCCGACTCACTATAGGGATAATCGCCCTGAGCAAAGACC” as the sequence, how does the binding signal read?
**A.** 1.46 ± 0.0766 log2FC

**Q.** Which binding signal does the source give for “CTCGAGGATATCAAGATCTGGCCTCGGCAGTTGGGCGGGAACCTCTAGCTAGCCGACTCACTATAGGGATAATCGCCCTGAGCAAAGACC” here?
**A.** -0.843 ± 0.104 log2FC

**Q.** For “CTCGAGGATATCAAGATCTGGCCTCGGCATTTTACTTGGAACCTCTAGCTAGCCGACTCACTATAGGGATAATCGCCCTGAGCAAAGACC”, which binding signal is on record?
**A.** 1.23 ± 0.0944 log2FC

**Q.** “CTCGAGGATATCAAGATCTGGCCTCGGCATTTTAATAGGAACCTCTAGCTAGCCGACTCACTATAGGGATAATCGCCCTGAGCAAAGACC” was tested. Which binding signal did it give?
**A.** 2.83 ± 0.073 log2FC

**Q.** Which binding signal does the source give for “CTCGAGGATATCAAGATCTGGCCTCGGCGGAGTAAAAGGAACCTCTAGCTAGCCGACTCACTATAGGGATAATCGCCCTGAGCAAAGACC” here?
**A.** -0.327 ± 0.108 log2FC

**Q.** For “CTCGAGGATATCAAGATCTGGCCTCGGCATTTTATCTGGAACCTCTAGCTAGCCGACTCACTATAGGGATAATCGCCCTGAGCAAAGACC”, which binding signal is on record?
**A.** 0.909 ± 0.103 log2FC

**Q.** With “CTCGAGGATATCAAGATCTGGCCTCGGCTGGCTAAAAGGAACCTCTAGCTAGCCGACTCACTATAGGGATAATCGCCCTGAGCAAAGACC” as the sequence, how does the binding signal read?
**A.** -0.708 ± 0.106 log2FC

**Q.** With “CTCGAGGATATCAAGATCTGGCCTCGGCCTTTTAGAGGGAACCTCTAGCTAGCCGACTCACTATAGGGATAATCGCCCTGAGCAAAGACC” as the sequence, how does the binding signal read?
**A.** 1.1 ± 0.092 log2FC

**Q.** With “CTCGAGGATATCAAGATCTGGCCTCGGCAGCCCACGCGGAACCTCTAGCTAGCCGACTCACTATAGGGATAATCGCCCTGAGCAAAGACC” as the sequence, how does the binding signal read?
**A.** -0.926 ± 0.109 log2FC

**Q.** Which binding signal does the source give for “CTCGAGGATATCAAGATCTGGCCTCGGCCTTTTATGCGGAACCTCTAGCTAGCCGACTCACTATAGGGATAATCGCCCTGAGCAAAGACC” here?
**A.** 1.88 ± 0.0756 log2FC

**Q.** With “CTCGAGGATATCAAGATCTGGCCTCGGCCTATGGGCGGGAACCTCTAGCTAGCCGACTCACTATAGGGATAATCGCCCTGAGCAAAGACC” as the sequence, how does the binding signal read?
**A.** -0.949 ± 0.119 log2FC

**Q.** With “CTCGAGGATATCAAGATCTGGCCTCGGCTTATGGGCGGGAACCTCTAGCTAGCCGACTCACTATAGGGATAATCGCCCTGAGCAAAGACC” as the sequence, how does the binding signal read?
**A.** 1.03 ± 0.0902 log2FC

**Q.** How did the binding signal turn out when “CTCGAGGATATCAAGATCTGGCCTCGGCCATCCACGCGGAACCTCTAGCTAGCCGACTCACTATAGGGATAATCGCCCTGAGCAAAGACC” was run?
**A.** -1.04 ± 0.111 log2FC
